G9a block: G9a (human) methyltransferase inhibition; Q96KQ7; G9a H3K9 monomethylation, AlphaScreen, 2 h; Potency, µM (titrated, usually from 102 µM), usual class: inhibitors; hit rate 8.8% among 350,000; note: nearly all actives have a fitted effect of over 75% in size
Target sequence (Q96KQ7 913-1193 limits assumed): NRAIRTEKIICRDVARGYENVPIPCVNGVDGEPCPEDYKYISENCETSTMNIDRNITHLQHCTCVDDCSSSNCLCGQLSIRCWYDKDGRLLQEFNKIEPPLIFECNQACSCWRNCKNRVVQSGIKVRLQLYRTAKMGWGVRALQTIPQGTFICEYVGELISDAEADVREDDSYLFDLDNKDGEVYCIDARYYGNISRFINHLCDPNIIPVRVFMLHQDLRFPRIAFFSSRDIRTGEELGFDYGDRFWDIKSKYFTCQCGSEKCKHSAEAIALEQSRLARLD
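G9a (20 nM) preincubated 15 min RT with compounds, then 500 nM biotinylated H3K9 peptide and 20 uM SAM added; 2 h RT reaction. Monomethyl-H3K9 product detected by AlphaScreen with anti-H3K9me1 antibody, streptavidin donor and anti-rabbit IgG acceptor beads.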
Tau fluor counter: counter-screen for tau fibril formation inhibitors | tau K18 P301L Alexa594 fluorescence, heparin fibrillization | Potency, µM (titrated, usually from 57.7 µM) | hit rate 0.93% among 280,000; note: nearly all actives have a fitted effect of over 55% in size
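Human tau K18 P301L (15 uM unlabeled, 0.24 uM Alexa 594-labeled) in 100 mM sodium acetate pH 7 with 20 uM heparin, 6 hr at 37 C. ThT 30 uM added, 1 hr ambient; Alexa 594 FP and total fluorescence read at 555/632 nm.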
Sfp inh: inhibitors of Bacillus subtilis Sfp phosphopantetheinyl transferase. Potency, µM, hits mostly inhibitors. Q9F4F7. Biochemical Sfp PPTase activity, qHTS. hit rate 3.5% among 310,000;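 note: the enzyme is Sfp with the accession as filed and its product quenches rhodamine fluorescence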
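Compounds were incubated with enzyme (final 15 nM) for 15 min at room temperature before substrate addition started the reaction. Fluorescence at 525 nm excitation, 598 nm emission was recorded immediately and after 30 minutes.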
Tau ThT inhib: tau fibrillization inhibition (ThT binding) | P10636 | recombinant tau K18 P301L (four-repeat tau fragment), heparin-induced fibrillization, ThT fluorescence | Potency, µM (top dose mostly 57.4 µM), hits mostly inhibitors | hit rate 2.1% among 270,000 | AID 1460; note: nearly all actives have a fitted effect of over 55% in size
Target sequence (P10636 561-689 P618L limits assumed): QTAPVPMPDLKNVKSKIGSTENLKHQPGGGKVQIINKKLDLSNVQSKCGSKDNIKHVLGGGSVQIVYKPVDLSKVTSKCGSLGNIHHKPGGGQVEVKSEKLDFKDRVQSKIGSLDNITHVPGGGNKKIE
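In this qHTS, human K18 P301L tau is incubated with compound and heparin for 6 hr at 37 C, and Thioflavin T fluorescence then reports fibril load.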
Coupling enz: coupling enzyme interference in Giardia aldolase counter-screen; activity change, negative = inhibition, % at 58.2 µM, hits read low; hit rate 0.67% among 290,000; AID 2472; coupling enzyme system counterscreen, AmpLite Red fluorescence; in the data active = activity change below about -30%
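Final compound at 57.5 uM, incubated 10 min at RT with coupling enzyme reagent (glyceraldehyde-3-phosphate), then 20 min with substrate and AmpLite Red detection. Fluorescence read at 525/598 nm; tests interference with the coupling assay, not aldolase inhibition.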
Tau fibril FP: tau fibrillization inhibition (FP); P10636; K18 P301L tau heparin fibrillization, Alexa594 FP, 6 h; Potency, µM (highest dose often 57.7 µM), most hits filed as inhibitors; hit rate 0.39% among 280,000; note: nearly all actives have a fitted effect of over 55% in size
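Quantitative HTS format: compounds meet 15 uM recombinant K18 P301L tau and Alexa 594-tau tracer in 100 mM sodium acetate pH 7; 20 uM heparin triggers fibrillization at 37 C over 6 hr; FP gives the signal.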
Numbers stand for hits; . = inactive; ? = inconclusive; / = no result shown; [ ] = dose if it differs, or a comment. Compounds with a hit are over-represented: about 11% of the library has one in this group of screens. Unless noted, calls come from the whole dose curve; as a rule, active = well fitted curve in the direction sought with a large enough effect; inconclusive = small, poorly fitted or top-dose-only effect, or another doubt; inactive = no such curve, though single readings can be large; an effect the other way counts as inactive or inconclusive.

SMILES | G9a block | Tau fluor counter | Sfp inh | Tau ThT inhib | Coupling enz | Tau fibril FP
CCOC(=O)CC1C(=O)NCCN1S(=O)(=O)c1ccc(OC)cc1 (stereo not given) | . | . | . | . | . | .
CNC(=S)Nc1cccc(S(=O)(=O)NC2=NCCC2)c1 | 50µM | . | . | . | . | .
Cc1ccccc1NC(=O)c1sc2nc(-c3cc4ccccc4oc3=O)[nH]c(=O)c2c1C | . | . | / | . | / | .
CC(C)(C)OC(=O)N1CCC2(CC1)C(C#N)=C(N)OC1=C2C(=O)CCC1 | . | . | . | . | . | .
CC1CN(c2oc(Cc3cccc4ccccc34)nc2C#N)CC(C)O1 (stereo not given) | 25µM | . | . | . | . | .
O=C(Nc1cc(F)ccc1F)c1cc2nc(-c3ccco3)cc(C(F)(F)Cl)n2n1 | ? | . | / | . | / | .
CC(C)(CC(=O)O)CC(=O)N1CCN(c2cc(C(F)(F)F)nc3ccccc23)CC1 | .[12.7 µM] | / | . | / | . | /
CCOC(=O)c1c(CN2CCN(C)CC2)oc2ccc(O)cc12 | 50µM | . | . | . | . | .
CCOc1ccc(S(=O)(=O)N2CCOCC2)cc1NC(=O)Cc1c(F)cccc1Cl | . | / | / | / | / | /
O=C(NNC(=S)Nc1ccc(Cl)c(Cl)c1)c1ccccn1 | / | . | . | ? | . | ?
Cc1ccc2[nH]c3c(N4CCOCC4)ncnc3c2c1 | . | . | . | . | . | .
Cc1ccc(N(CCC(=O)N2CCOCC2)S(=O)(=O)c2ccccc2)cc1 | 0.708µM | / | / | / | / | /
COc1ccccc1NC(=O)CSc1ccc(-c2cccs2)nn1 | ? | . | . | . | . | .
COc1ccc2[nH]c(C)c(CCNC(=S)Nc3ccc(F)cc3)c2c1 | 56.2µM | ? | . | . | . | ?
CNc1ncnc2c1ncn2[C@H]1C[C@H](O)[C@@H](CO)O1 | . | . | . | . | / | .
Oc1ccc(/C=C\c2cc(O)cc(O)c2)cc1 | .[5.15 µM] | 14µM[quencher] | . | 14µM | . | .
CN(C)c1ccc(NC(=O)COC(=O)c2cc(Cl)ccc2[N+](=O)[O-])cc1 | 6.3µM | ? | . | ? | . | .
O=C(O)c1ccc(N/N=C/C=C/c2ccc([N+](=O)[O-])o2)cc1 | 32µM | / | ? | / | . | /
CC(C)CC(=O)Nc1ncc([N+](=O)[O-])s1 | / | . | 35µM | / | . | .
O=C(Cc1ccccc1)NN1C(=O)c2ccccc2C1=O | .[12.7 µM] | . | . | . | . | .
C=CCn1c(=O)c(C(=O)Nc2ccccc2S(N)(=O)=O)c(O)c2ccccc21 | ? | . | . | . | . | .
CCOc1ccc(Cl)cc1/C=N/NC(=O)CNC(=O)c1ccccc1 | . | . | . | . | -37.9 | .
CC1(O)/C=C\C=C(\CO)C2CC(C)(C)C2(O)CC1 (stereo not given) | / | . | . | . | . | .
COc1cc(C2C(C#N)=C(N)Oc3cc(N(C)C)ccc32)cc2c1OCO2 (stereo not given) | ? | ? | . | ? | . | .
Cc1ccc(NS(=O)(=O)c2cc([N+](=O)[O-])ccc2NNC(=S)Nc2cccc(Cl)c2)c(C)c1 | 16µM | 7.9µM[quencher] | 7.9µM | 10µM | . | ?
SMILES | G9a block | Tau fluor counter | Sfp inh | Tau ThT inhib | Coupling enz | Tau fibril FP
OCCN(CCCn1c(-c2ccncc2)nc2ccccc21)c1nc(CN2CCCCC2)cs1 | . | / | . | / | . | /
COc1ccccc1N1CCN(C(=O)Cc2c(C(=O)O)[nH]c3ccc(Cl)cc23)CC1 | . | . | . | . | . | .
COc1cccc(C2/C(=C(/O)c3ccccc3)C(=O)C(=O)N2Cc2ccco2)c1 (stereo not given) | 56.2µM | . | ? | . | . | .
CCc1nnc(SCC(=O)NC2CC2)n1CC | . | / | . | / | . | /
CN(C)Cc1c(O)ccc2c(=O)c(-c3ccccc3Cl)c(C(F)(F)F)oc12 | / | / | . | / | . | /
O=C(CN1C(=O)c2ccccc2C1=O)NN1C(=O)c2ccccc2C1=O | ? | . | 44.7µM | ? | . | ?
Cc1ccc(-n2cccc2/C=C2/C(=N)N3C(=NC2=O)SN=C3S(C)(=O)=O)cc1 | 40µM | . | . | . | . | .
CCOc1ccc(NCc2ccccc2OCc2cccc(F)c2)cc1 | 10µM | . | . | ? | . | .
CCOc1ccc(-n2c(SCC(=O)NCC3CCCO3)nc3c([nH]c4ccccc43)c2=O)cc1 (stereo not given) | . | . | / | . | / | .
Cc1[nH]c2ccccc2c1C(O)CN1CCN(c2cccc(C(F)(F)F)c2)CC1 (stereo not given) | 56µM | . | . | ? | . | .
CC(c1ccccc1)n1c(-c2ccc(C(C)(C)C)cc2)n[nH]c1=S (stereo not given) | 32µM | / | . | / | . | /
CC(C(Sc1ccccc1N)c1ccccc1)[N+](=O)[O-] (stereo not given) | 3.2µM | . | 4µM | / | . | ?
COc1cc(/C=C2/C(=O)NN(c3ccc(Cl)cc3)C2=O)cc(Br)c1O | / | / | . | / | . | /
CCN1CCN(C(=O)c2c(-c3c(F)cccc3Cl)noc2C)CC1 | . | . | . | . | . | .
FC(F)(F)c1cccc(NC(=S)N(CCCN2CCCC2)Cc2cccn2Cc2ccc(Cl)cc2)c1 | 44.7µM | ? | 56.2µM | ? | . | .
O=c1c2c3c(sc2[nH]c(=S)n1Cc1ccco1)CCC3 | 14µM | . | 50µM | ? | . | .
COc1ccc2oc(C(=O)Nc3cccc(S(=O)(=O)N4CCOCC4)c3)c(C)c2c1 | . | / | / | / | / | /
Cc1c(N=C2C=CC(=O)c3ccccc32)c(=O)n(-c2ccccc2)n1C | 35µM | 4.5µM[quencher] | 18µM | 2.2µM | -52 | 7.9µM
CC(=O)Nc1ccc(NC(=O)C(C)OC(=O)C2CCN(S(=O)(=O)c3ccc4c(c3)OCCO4)CC2)cc1 (stereo not given) | . | / | / | / | / | /
COc1cc(/C=C2/C(=O)NN(c3cccc(F)c3)C2=O)ccc1OC(=O)c1ccco1 | 28µM | . | 56µM | ? | . | .
CCN(C(=O)COC(=O)/C=C/c1c(C)nn(Cc2ccc(C)cc2)c1C)C1CCS(=O)(=O)C1 (stereo not given) | . | . | . | . | . | .
CCOc1cc(N2CCOCC2)c(OCC)cc1NC(=O)CN1CCC(Cc2ccccc2)CC1 | 50.1µM | . | . | . | . | .
Cc1cc(C)c2cc3c(N)c(C(=O)N4CCOCC4)sc3nc2c1 | 8.9µM | ? | ? | 22µM | . | .
O=C(CCNS(=O)(=O)c1ccc2c(c1)CCN2C(=O)C1CC1)Nc1ccc(F)cc1F | . | . | / | . | / | .
O=[N+]([O-])c1cccc(S(=O)(=O)Nc2cccc(-c3ccc(N4CCOCC4)nn3)c2)c1 | 10µM | / | / | / | / | /
CC(=O)c1c(C)[nH]c(C(=O)COC(=O)c2ccc(Cl)nc2)c1C | .[12.7 µM] | / | / | / | / | /
COc1cc(C(=O)NC(=S)NNC(=O)c2ccc3c(c2)OCO3)cc(OC)c1OC | 35µM | . | . | / | . | .

Screens deposited in PubChem BioAssay by National Center for Advancing Translational Sciences (NCATS).
